High-throughput results deposited in PubChem by several laboratories.
Compounds with a hit are over-represented: about 2% of the library has one in this group of screens.
S1P4 antag: antagonists of human S1P4 receptor | inhibition, % at 4.98 µM | AID 1510 | 220,000 compounds, 0.26% hits | O95977 | S1P4-expressing cells, antagonist mode, reporter read-out; in the data active = inhibition above about 29%
S1P3 antagonist: S1P3 (human) receptor antagonism; AID 485; Q99500; CHO S1P3 NFAT-BLA reporter, FRET fluorescence, antagonist mode; 170,000 compounds, 0.27% hits; inhibition, % at 4.98 µM;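 active = inhibition above the plate cutoff, the mean inhibition of test wells on that plate plus 3 SD, cut at about 28% in these data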;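 note: cells challenged with S1P at its EC80 of 0.8 µM; blue over green emission ratio from cleaved BLA substrate after 4 h stimulation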
Target sequence (Q99500 whole entry, looked up): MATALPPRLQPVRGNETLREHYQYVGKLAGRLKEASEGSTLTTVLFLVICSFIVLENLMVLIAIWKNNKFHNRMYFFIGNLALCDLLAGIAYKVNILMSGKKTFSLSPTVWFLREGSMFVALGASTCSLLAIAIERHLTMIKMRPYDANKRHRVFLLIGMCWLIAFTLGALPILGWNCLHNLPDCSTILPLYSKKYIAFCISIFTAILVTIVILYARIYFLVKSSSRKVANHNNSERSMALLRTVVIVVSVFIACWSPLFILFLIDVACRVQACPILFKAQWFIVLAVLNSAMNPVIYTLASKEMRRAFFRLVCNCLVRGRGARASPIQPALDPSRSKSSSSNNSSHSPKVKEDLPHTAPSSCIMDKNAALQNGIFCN
PGE2 EP2 inh: blocks the human prostaglandin E2 receptor EP2; P43116; 260,000 compounds, 0.52% hits; C6 glioma cells expressing human EP2, cAMP TR-FRET; cells stimulated with saturating PGE2; inhibition, % at 25 µM; AID 1422;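 active = percent inhibition above 40 after rounding to a whole number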;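 note: rat C6 glioma host cells with rolipram phosphodiesterase inhibitor present; the protocol text gives 20 µM as final concentration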
EP2 modulator: modulators of human EP2 prostaglandin E2 receptor. EP2-expressing cells, cAMP HTRF FRET, PGE2 co-stimulation. induction, % at 25 µM. 260,000 compounds, 0.83% hits. AID 940;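 active = compounds whose cAMP rise, as percent of the full-agonist control response, exceeds 60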;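 note: rat C6 glioma line stably carrying human EP2 under a CMV promoter; the protocol text gives 20 µM as final concentration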
S1P4 agonist: human S1P4 receptor agonism; O95977; S1P4-expressing cell line, agonist reporter assay; activation, % at 4.98 µM; 220,000 compounds, 0.35% hits; AID 1509; in the data active = activation above about 11%
Hits are given with their value; i = inactive; nt = no result shown; ! = repeats disagree.

SMILES | S1P4 antag | S1P3 antagonist | PGE2 EP2 inh | EP2 modulator | S1P4 agonist
COc1ccc(C(NC(=O)c2cnc(C(C)(C)C)nc2)c2ccncc2)cc1 (centres undefined) | nt | nt | i | i | nt
Cc1cc(C)c2[nH]c(=O)c(CN(Cc3ccco3)C(=O)NC3CCCCC3)cc2c1 | nt | nt | i | i | nt
CCOC(=O)c1c(NC(=S)N2CCN(C)CC2)sc2c1CCN(C(=O)OCC)C2 | i | i | i | i | i
CC(C)(C)C1CCC2(CC1)CCN(CCCN1CCOCC1)CC2 | nt | nt | 44.0 | i | nt
O=C(O)CSc1nc(-c2ccccc2)nc2ccc(F)cc12 | nt | nt | i | 88.9 | nt
CC(C)CCCC(C)C1CCC2C3C[C@@H](O)[C@@]4(O)C[C@@H](O)CC[C@]4(C)C3CC[C@]12C (some centres undefined) | nt | nt | i | i | nt
Cc1ccc2cc(CN(Cc3ccco3)C(=O)NC3CCCCC3)c(=O)[nH]c2c1C | i | nt | i | 60.6 | i
CCS(=O)(=O)N1CCN(Cc2cnc(N3CCCCC3)nc2)CC1 | nt | nt | i | i | nt
O=C(Cn1ccc2ccc(F)cc21)Nc1nnc(CCN2CCCC2)s1 | nt | nt | i | i | nt
Nc1[nH]n2c(=O)c3c(nc2c1N=Nc1ccc(Cl)cc1)CCCC3 | i | nt | i | 64.4 | i
CCc1nc2sc3c(c2c2nnc(SCC(=O)Nc4cc(OC)ccc4OC)n12)CCC(C)C3 (centres undefined) | nt | nt | i | i | nt
O=C(Nc1nnc(-c2cccs2)s1)c1ccco1 | nt | nt | 44 | i | nt
C=CCn1c(SCC)nc2sc3c(c2c1=O)CC(C)(C)OC3 | nt | nt | i | 80 | nt
Oc1cc(-c2ccccc2)c2ccccc2c1 | i | i | i | 61 | i
CCc1cc(C(=O)N2CCCC(c3noc(-c4ccccn4)n3)C2)on1 (centres undefined) | nt | nt | i | i | nt
Cc1ccc2cc3c(N)c(C(=O)NCc4ccc5c(c4)OCO5)sc3nc2c1 | nt | nt | i | i | nt
N#Cc1c(N)nc2c3c(sc(=N)c2c1N)NC(=O)CC3c1ccccc1 (centres undefined) | i | nt | i | i | i
CCCSc1nc2c(c(=O)[nH]c(=O)n2C)n1Cc1cccc(C)c1 | nt | nt | i | 70.4 | nt
Cc1nnc(-c2ccc(Cl)cc2)nc1NCCN(C)C | i | i | i | i | i
NC(N)=Nc1ccc(-c2ccc(N=C(N)N)cc2)cc1 | nt | nt | 48 | i | nt
CN1CCN(C(c2ccc(F)cc2)c2nnnn2C2CCCCC2)CC1 (centres undefined) | nt | nt | i | i | nt
O=C(c1ccc(Cl)cc1)N1CCn2c1nc1ccccc12 | i | i | 97 | i | i
O=C(Cc1c(F)cccc1Cl)Nc1nncs1 | nt | nt | i | i | nt
O=C(CNC(=O)c1cccs1)OCc1ccc(Cl)c(Cl)c1 | nt | nt | i | i | nt
Cc1ccc2cc(CN(Cc3cccs3)C(=O)Nc3ccc(F)cc3)c(=O)[nH]c2c1 | nt | nt | i | i | nt
SMILES | S1P4 antag | S1P3 antagonist | PGE2 EP2 inh | EP2 modulator | S1P4 agonist
Cc1nn(C)cc1C(=O)N1CCC(c2ncncc2-c2ccncc2)CC1 | nt | nt | nt | i | nt
CN1C2CCC1CC(OC(c1ccccc1)c1ccccc1)C2 (centres undefined) | i | i | i | i | i
COc1ccc(C2/C(=C(/O)c3cc(C)ccc3C)C(=O)C(=O)N2CCN(C)C)cc1OC (centres undefined) | nt | nt | i | i | nt
COC(=O)CSc1nc2c(c(-c3ccc(O)cc3)c1C#N)CCCC2 | i | i | i | 62 | i
Nc1nc2c(c(=O)[nH]1)N[C@H](CCNc1ccc(C(=O)O)cc1)CN2 | nt | nt | 48.6 | i | nt
CCOC(=O)CSc1nc2ccccc2c(=O)n1CC1CCCC1 | i | nt | i | 62 | i
COc1ccc(Cn2nnnc2C(C(C)C)N(Cc2ccco2)Cc2cccs2)cc1 (centres undefined) | i | 54 | i | i | i
Cc1cc(Cc2cc(Cc3cc(C)cc(C(C)(C)C)c3O)c(C)cc2C)c(O)c(C(C)(C)C)c1 | nt | nt | 52 | i | nt
O=C(Nc1ccccc1NC(=O)c1ccco1)c1ccco1 | i | 69 | i | i | i
CSc1nc(N2CCCC2)c2c(c1C#N)CC(C)(C)OC2 | i | nt | i | i | i
Cc1cc2cc(C)c(SCC(=O)NCc3ccc4c(c3)OCO4)nc2cc1C | nt | nt | i | 85 | nt
OCCSc1nc(-c2ccccc2)nc2ccc(F)cc12 | i | i | i | 70.3! | i
c1cncc(CN(CCCN2CCOCC2)Cc2cnn(C3CCCCC3)c2)c1 | nt | nt | i | i | nt
COc1cc(C(=O)NCCc2c[nH]c3ccccc23)ccc1OCc1c(C)noc1C | i | i | 88 | i | i
CCCCCCCCCCCC1=C(O)C(=O)C=C(O)C1=O | nt | nt | 65! | i | nt
COC1=CC(=O)C(O)=C(CCCCCCC/C=C/CCCCCCCC2=C(O)C(=O)C=C(OC)C2=O)C1=O | nt | nt | 54 | nt | nt
Fc1ccc(CSc2ncnc3c2oc2ccccc23)cc1 | i | i | i | i | i
c1ccc2c(c1)nc(N1CCCCCC1)c1ccccc12 | i | i | i | 63 | i
CC1(c2ccccc2NC(=O)c2cccs2)CC1 | nt | nt | i | 65 | nt
CCC(CN1CCCC1)NC(=O)C1(c2cccc(F)c2)CC1 (centres undefined) | nt | nt | i | i | nt
O=C(CSc1nnc(Cn2nnc(-c3ccccc3)n2)n1-c1ccccc1)Nc1ccccc1 | i | i | i | i | i
COc1ccc(N=c2oc3c(OC)cccc3cc2C(=O)NC2CCCC2)cc1 | nt | nt | i | 79 | nt
CCOC(=O)C1CCCN(C(=O)c2cnn3c(C(F)F)cc(-c4ccc(C)cc4)nc23)C1 (centres undefined) | i | 76 | i | i | i
O=C1OC(c2ccc(O)c(-c3ccccc3)c2)(c2ccc(O)c(-c3ccccc3)c2)c2c(Cl)c(Cl)c(Cl)c(Cl)c21 | nt | nt | 47 | i | nt
c1ccc(-c2nnsc2-c2ncc[nH]2)cc1 | i | i | i | i | i
SMILES | S1P4 antag | S1P3 antagonist | PGE2 EP2 inh | EP2 modulator | S1P4 agonist
O=C(CCC1CCCCC1)NCc1ccc(F)cc1 | i | i | i | i | i
C=CCn1c(SCC(=O)Nc2cccc(F)c2)nc2ccccc2c1=O | nt | nt | i | i | nt
CCc1ccc2c(c1)-c1c(s[s+]c1SC(C)=O)C(C)(C)N2 | nt | nt | i | 65 | nt
Cc1cccc(-n2c(-c3ccco3)nn(CC(=O)NC(C)C)c2=O)n1 | nt | nt | i | i | nt
CCC(c1nnnn1C(C)(C)CC)N(Cc1ccco1)Cc1cc2cc(C)ccc2[nH]c1=O (centres undefined) | nt | nt | i | 89.5 | nt
Cn1c(=O)c2c(SCc3ccccc3)nc(C3CC3)nc2n(C)c1=O | i | i | i | 73 | i
